Source: ChEMBL document CHEMBL1961873, “Compounds: GSK PKIS; Assays: Nanosyn kinase panel” (2012)

How the values were obtained:
[1] = biological target: Serine/threonine-protein kinase 4 (Homo sapiens) (UniProt Q13043); conditions: at 0.1 µM
[2] = biological target: Serine/threonine-protein kinase 4 (Homo sapiens) (UniProt Q13043); conditions: at 1 µM
[3] = biological target: Serine/threonine-protein kinase 3 (Homo sapiens) (UniProt Q13188); conditions: at 0.1 µM
[4] = biological target: Serine/threonine-protein kinase 3 (Homo sapiens) (UniProt Q13188); conditions: at 1 µM
[5] = biological target: Serine/threonine-protein kinase 26 (Homo sapiens) (UniProt Q9P289); conditions: at 0.1 µM
[6] = biological target: Serine/threonine-protein kinase 26 (Homo sapiens) (UniProt Q9P289); conditions: at 1 µM
[7] = biological target: Serine/threonine-protein kinase PAK 1 (Homo sapiens) (UniProt Q13153); conditions: at 0.1 µM
[8] = biological target: Serine/threonine-protein kinase PAK 1 (Homo sapiens) (UniProt Q13153); conditions: at 1 µM
[9] = biological target: Serine/threonine-protein kinase PAK 2 (Homo sapiens) (UniProt Q13177); conditions: at 0.1 µM
[10] = biological target: Serine/threonine-protein kinase PAK 2 (Homo sapiens) (UniProt Q13177); conditions: at 1 µM
[11] = biological target: Serine/threonine-protein kinase PAK 3 (Homo sapiens) (UniProt O75914); conditions: at 0.1 µM
[12] = biological target: Serine/threonine-protein kinase PAK 3 (Homo sapiens) (UniProt O75914); conditions: at 1 µM
[13] = biological target: Serine/threonine-protein kinase PAK 5 (Homo sapiens) (UniProt Q9P286); conditions: at 0.1 µM
[14] = biological target: Serine/threonine-protein kinase PAK 5 (Homo sapiens) (UniProt Q9P286); conditions: at 1 µM
[15] = biological target: Serine/threonine-protein kinase PAK 6 (Homo sapiens) (UniProt Q9NQU5); conditions: at 0.1 µM
[16] = biological target: Serine/threonine-protein kinase PAK 6 (Homo sapiens) (UniProt Q9NQU5); conditions: at 1 µM
[17] = test system: Tyrosine-protein kinase ABL1 (Homo sapiens), P00519 [E255K]; conditions: at 0.1 µM
[18] = test system: Tyrosine-protein kinase ABL1 (Homo sapiens), P00519 [E255K]; conditions: at 1 µM
[19] = test system: Tyrosine-protein kinase ABL1 (Homo sapiens), P00519 [H396P]; conditions: at 0.1 µM
[20] = test system: Tyrosine-protein kinase ABL1 (Homo sapiens), P00519 [H396P]; conditions: at 1 µM
[21] = test system: Tyrosine-protein kinase ABL1 (Homo sapiens), P00519 [M351T]; conditions: at 0.1 µM
[22] = test system: Tyrosine-protein kinase ABL1 (Homo sapiens), P00519 [M351T]; conditions: at 1 µM
[23] = test system: Tyrosine-protein kinase ABL1 (Homo sapiens), P00519 [Q252H]; conditions: at 0.1 µM
[24] = test system: Tyrosine-protein kinase ABL1 (Homo sapiens), P00519 [Q252H]; conditions: at 1 µM
[25] = test system: Tyrosine-protein kinase ABL1 (Homo sapiens), P00519 [T315I]; conditions: at 0.1 µM
[26] = test system: Tyrosine-protein kinase ABL1 (Homo sapiens), P00519 [T315I]; conditions: at 1 µM
[27] = test system: Tyrosine-protein kinase ABL1 (Homo sapiens), P00519 [Y253F]; conditions: at 0.1 µM
[28] = test system: Tyrosine-protein kinase ABL1 (Homo sapiens), P00519 [Y253F]; conditions: at 1 µM
[29] = biological target: Tyrosine-protein kinase ABL1 (Homo sapiens) (UniProt P00519); conditions: at 0.1 µM
[30] = biological target: Tyrosine-protein kinase ABL1 (Homo sapiens) (UniProt P00519); conditions: at 1 µM
[31] = biological target: ALK tyrosine kinase receptor (Homo sapiens) (UniProt Q9UM73); conditions: at 0.1 µM
[32] = biological target: ALK tyrosine kinase receptor (Homo sapiens) (UniProt Q9UM73); conditions: at 1 µM
[33] = biological target: Tyrosine-protein kinase ABL2 (Homo sapiens) (UniProt P42684); conditions: at 0.1 µM
[34] = biological target: Tyrosine-protein kinase ABL2 (Homo sapiens) (UniProt P42684); conditions: at 1 µM
[35] = biological target: Tyrosine-protein kinase receptor UFO (Homo sapiens) (UniProt P30530); conditions: at 0.1 µM
[36] = biological target: Tyrosine-protein kinase receptor UFO (Homo sapiens) (UniProt P30530); conditions: at 1 µM
[37] = biological target: Tyrosine-protein kinase Blk (Homo sapiens) (UniProt P51451); conditions: at 0.1 µM
[38] = biological target: Tyrosine-protein kinase Blk (Homo sapiens) (UniProt P51451); conditions: at 1 µM
[39] = biological target: Cytoplasmic tyrosine-protein kinase BMX (Homo sapiens) (UniProt P51813); conditions: at 0.1 µM
[40] = biological target: Cytoplasmic tyrosine-protein kinase BMX (Homo sapiens) (UniProt P51813); conditions: at 1 µM
[41] = biological target: Protein-tyrosine kinase 6 (Homo sapiens) (UniProt Q13882); conditions: at 0.1 µM
[42] = biological target: Protein-tyrosine kinase 6 (Homo sapiens) (UniProt Q13882); conditions: at 1 µM
[43] = biological target: Tyrosine-protein kinase BTK (Homo sapiens) (UniProt Q06187); conditions: at 0.1 µM
[44] = biological target: Tyrosine-protein kinase BTK (Homo sapiens) (UniProt Q06187); conditions: at 1 µM
[45] = biological target: Tyrosine-protein kinase CSK (Homo sapiens) (UniProt P41240); conditions: at 0.1 µM
[46] = biological target: Tyrosine-protein kinase CSK (Homo sapiens) (UniProt P41240); conditions: at 1 µM
[47] = biological target: Discoidin domain-containing receptor 2 (Homo sapiens) (UniProt Q16832); conditions: at 0.1 µM
[48] = biological target: Discoidin domain-containing receptor 2 (Homo sapiens) (UniProt Q16832); conditions: at 1 µM
[49] = biological target: Epidermal growth factor receptor (Homo sapiens) (UniProt P00533); conditions: at 0.1 µM
[50] = biological target: Epidermal growth factor receptor (Homo sapiens) (UniProt P00533); conditions: at 1 µM
[51] = test system: Epidermal growth factor receptor (Homo sapiens), P00533 [L858R]; conditions: at 0.1 µM
[52] = test system: Epidermal growth factor receptor (Homo sapiens), P00533 [L858R]; conditions: at 1 µM
[53] = test system: Epidermal growth factor receptor (Homo sapiens), P00533 [L861Q]; conditions: at 0.1 µM
[54] = test system: Epidermal growth factor receptor (Homo sapiens), P00533 [L861Q]; conditions: at 1 µM
[55] = test system: Epidermal growth factor receptor (Homo sapiens), P00533 [T790M]; conditions: at 0.1 µM
[56] = test system: Epidermal growth factor receptor (Homo sapiens), P00533 [T790M]; conditions: at 1 µM

Epidermal growth factor receptor (Homo sapiens), P00533 [T790M], sequence (P00533 whole entry T790M): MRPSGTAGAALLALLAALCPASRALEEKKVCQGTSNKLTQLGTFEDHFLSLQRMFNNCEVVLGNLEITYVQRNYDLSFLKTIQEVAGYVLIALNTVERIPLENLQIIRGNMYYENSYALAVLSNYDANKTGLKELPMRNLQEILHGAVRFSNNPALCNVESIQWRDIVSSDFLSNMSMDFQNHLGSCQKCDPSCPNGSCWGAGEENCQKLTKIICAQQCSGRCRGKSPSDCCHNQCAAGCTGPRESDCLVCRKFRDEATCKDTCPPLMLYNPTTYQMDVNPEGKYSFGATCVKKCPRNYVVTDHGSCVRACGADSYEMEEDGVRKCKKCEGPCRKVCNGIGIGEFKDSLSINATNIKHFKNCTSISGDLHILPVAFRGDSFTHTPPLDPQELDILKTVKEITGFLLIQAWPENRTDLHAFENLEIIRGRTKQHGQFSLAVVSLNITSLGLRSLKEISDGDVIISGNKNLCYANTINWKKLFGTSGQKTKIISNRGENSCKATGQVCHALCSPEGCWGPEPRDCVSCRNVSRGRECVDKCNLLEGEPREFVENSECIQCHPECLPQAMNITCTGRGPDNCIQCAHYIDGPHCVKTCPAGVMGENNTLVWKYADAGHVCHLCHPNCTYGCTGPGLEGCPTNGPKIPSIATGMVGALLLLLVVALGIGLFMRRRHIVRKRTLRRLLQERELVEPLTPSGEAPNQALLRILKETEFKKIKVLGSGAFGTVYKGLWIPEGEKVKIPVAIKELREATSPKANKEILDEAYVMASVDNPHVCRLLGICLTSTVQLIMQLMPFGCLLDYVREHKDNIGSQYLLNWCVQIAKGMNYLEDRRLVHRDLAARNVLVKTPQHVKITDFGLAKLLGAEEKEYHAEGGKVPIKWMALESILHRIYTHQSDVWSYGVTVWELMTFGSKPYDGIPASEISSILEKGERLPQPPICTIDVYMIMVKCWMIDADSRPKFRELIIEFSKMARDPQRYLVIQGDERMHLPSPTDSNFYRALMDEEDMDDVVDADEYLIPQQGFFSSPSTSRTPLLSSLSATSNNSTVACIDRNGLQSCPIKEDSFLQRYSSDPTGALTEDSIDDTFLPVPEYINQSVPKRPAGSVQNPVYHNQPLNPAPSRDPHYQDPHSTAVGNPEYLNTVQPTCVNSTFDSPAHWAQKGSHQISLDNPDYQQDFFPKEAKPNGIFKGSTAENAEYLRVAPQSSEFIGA
Serine/threonine-protein kinase 3 (Homo sapiens), sequence (Q13188 whole entry): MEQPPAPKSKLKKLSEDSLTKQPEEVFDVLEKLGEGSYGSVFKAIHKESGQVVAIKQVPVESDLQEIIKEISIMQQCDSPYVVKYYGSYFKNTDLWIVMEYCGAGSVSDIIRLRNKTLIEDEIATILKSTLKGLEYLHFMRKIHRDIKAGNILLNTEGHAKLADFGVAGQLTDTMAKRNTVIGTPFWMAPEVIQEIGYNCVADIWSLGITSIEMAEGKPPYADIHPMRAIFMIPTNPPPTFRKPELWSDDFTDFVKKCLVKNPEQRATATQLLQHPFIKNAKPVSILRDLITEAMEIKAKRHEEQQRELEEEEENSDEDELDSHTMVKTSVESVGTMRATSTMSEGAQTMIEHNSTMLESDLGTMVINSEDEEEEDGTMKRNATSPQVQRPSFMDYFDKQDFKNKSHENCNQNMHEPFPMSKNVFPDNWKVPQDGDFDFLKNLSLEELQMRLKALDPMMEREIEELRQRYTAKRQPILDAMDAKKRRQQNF
Discoidin domain-containing receptor 2 (Homo sapiens), sequence (Q16832 whole entry, the tested form may be a part): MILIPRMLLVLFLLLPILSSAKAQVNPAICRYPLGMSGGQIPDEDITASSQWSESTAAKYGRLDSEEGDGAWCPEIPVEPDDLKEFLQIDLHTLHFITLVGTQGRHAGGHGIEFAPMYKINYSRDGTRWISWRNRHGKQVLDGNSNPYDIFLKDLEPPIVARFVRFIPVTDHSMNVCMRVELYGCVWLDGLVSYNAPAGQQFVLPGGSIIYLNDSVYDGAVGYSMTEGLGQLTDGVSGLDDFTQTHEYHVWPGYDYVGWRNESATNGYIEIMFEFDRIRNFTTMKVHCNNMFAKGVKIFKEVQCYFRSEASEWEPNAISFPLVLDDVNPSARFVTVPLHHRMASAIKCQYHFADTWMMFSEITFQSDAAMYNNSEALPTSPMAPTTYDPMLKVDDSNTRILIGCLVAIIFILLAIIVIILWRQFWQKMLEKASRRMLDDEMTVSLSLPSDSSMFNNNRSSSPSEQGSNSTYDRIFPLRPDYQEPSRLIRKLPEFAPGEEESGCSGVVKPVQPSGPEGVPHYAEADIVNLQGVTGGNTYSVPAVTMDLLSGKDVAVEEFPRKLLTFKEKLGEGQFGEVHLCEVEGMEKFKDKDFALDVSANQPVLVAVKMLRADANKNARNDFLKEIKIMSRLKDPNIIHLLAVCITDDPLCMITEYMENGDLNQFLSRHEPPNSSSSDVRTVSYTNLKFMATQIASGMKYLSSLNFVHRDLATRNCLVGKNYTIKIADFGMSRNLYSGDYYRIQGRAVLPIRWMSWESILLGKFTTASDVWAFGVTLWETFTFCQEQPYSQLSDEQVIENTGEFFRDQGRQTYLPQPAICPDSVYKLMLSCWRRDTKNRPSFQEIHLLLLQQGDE
Serine/threonine-protein kinase 26 (Homo sapiens), sequence (Q9P289 2-416 limits assumed): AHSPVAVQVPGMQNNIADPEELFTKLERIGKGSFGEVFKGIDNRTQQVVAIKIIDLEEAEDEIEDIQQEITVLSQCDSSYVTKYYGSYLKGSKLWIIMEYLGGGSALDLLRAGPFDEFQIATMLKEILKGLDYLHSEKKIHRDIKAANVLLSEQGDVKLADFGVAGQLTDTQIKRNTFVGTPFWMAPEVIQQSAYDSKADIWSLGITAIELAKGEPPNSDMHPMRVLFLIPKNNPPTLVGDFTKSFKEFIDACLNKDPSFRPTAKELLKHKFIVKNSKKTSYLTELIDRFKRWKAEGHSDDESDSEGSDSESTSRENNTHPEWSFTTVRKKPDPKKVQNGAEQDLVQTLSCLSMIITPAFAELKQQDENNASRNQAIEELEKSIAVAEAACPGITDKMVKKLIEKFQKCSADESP
Tyrosine-protein kinase CSK (Homo sapiens), sequence (P41240 2-450 limits assumed): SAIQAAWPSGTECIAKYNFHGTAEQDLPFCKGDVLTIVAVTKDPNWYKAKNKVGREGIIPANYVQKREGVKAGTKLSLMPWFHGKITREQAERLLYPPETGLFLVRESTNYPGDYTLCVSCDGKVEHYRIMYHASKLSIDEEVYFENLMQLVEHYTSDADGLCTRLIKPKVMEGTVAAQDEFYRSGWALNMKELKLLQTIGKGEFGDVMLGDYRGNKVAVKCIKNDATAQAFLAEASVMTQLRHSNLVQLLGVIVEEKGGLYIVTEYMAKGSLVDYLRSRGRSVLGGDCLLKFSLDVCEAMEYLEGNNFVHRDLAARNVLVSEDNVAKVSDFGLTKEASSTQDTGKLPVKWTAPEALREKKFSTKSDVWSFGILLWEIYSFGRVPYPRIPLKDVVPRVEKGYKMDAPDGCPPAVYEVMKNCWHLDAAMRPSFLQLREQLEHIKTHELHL
Tyrosine-protein kinase Blk (Homo sapiens), sequence (P51451 2-505 limits assumed): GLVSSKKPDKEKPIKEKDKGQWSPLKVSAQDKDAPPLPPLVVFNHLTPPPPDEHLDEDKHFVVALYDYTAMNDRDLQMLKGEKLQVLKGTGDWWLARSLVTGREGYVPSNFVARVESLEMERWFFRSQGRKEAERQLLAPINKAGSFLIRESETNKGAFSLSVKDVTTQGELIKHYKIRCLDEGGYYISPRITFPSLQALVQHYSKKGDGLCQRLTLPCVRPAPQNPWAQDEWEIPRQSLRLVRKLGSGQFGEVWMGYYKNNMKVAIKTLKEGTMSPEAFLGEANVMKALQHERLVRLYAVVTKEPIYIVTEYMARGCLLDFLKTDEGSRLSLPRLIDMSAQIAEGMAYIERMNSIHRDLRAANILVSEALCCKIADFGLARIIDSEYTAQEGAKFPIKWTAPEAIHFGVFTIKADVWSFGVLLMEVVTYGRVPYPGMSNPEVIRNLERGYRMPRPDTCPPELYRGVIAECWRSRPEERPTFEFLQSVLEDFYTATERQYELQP
Serine/threonine-protein kinase PAK 5 (Homo sapiens), sequence (Q9P286 whole entry, looked up): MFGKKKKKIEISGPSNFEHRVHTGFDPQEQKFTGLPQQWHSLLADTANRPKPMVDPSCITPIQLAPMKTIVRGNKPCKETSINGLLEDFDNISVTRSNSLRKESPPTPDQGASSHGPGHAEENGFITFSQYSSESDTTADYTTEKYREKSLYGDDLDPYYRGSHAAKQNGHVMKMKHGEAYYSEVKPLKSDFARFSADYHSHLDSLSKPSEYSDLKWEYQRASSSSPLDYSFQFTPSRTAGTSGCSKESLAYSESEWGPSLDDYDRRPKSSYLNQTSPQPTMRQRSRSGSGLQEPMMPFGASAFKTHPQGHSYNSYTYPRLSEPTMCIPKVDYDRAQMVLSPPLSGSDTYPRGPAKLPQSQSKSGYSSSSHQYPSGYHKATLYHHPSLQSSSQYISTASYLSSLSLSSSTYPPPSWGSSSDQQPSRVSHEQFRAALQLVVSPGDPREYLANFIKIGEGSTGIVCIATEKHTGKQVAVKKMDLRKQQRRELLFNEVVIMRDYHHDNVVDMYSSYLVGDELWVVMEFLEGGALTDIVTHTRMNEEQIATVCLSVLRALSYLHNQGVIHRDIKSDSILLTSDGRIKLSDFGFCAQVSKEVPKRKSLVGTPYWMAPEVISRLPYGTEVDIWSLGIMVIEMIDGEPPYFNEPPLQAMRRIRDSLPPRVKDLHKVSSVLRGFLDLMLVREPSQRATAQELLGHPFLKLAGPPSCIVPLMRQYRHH

## CNC(=O)Oc1cc(C)c(/C=C/c2cncc(C(=O)NC)c2)c(C)c1
[1]
  inhibition: 4.28%
[2]
  inhibition: 7.77%
[3]
  inhibition: 4.88%
[4]
  inhibition: 4.5%
[5]
  inhibition: -0.01%
[6]
  inhibition: -0.02%
[7]
  inhibition: 3.48%
[8]
  inhibition: 5.41%
[9]
  inhibition: 1.99%
[10]
  inhibition: 1.98%
[11]
  inhibition: 1.98%
[12]
  inhibition: 3.68%
[13]
  inhibition: -4.59%
[14]
  inhibition: -1.52%
[15]
  inhibition: 5.83%
[16]
  inhibition: -0.24%
[17]
  inhibition: 7.72%
[18]
  inhibition: 50.5%
[19]
  inhibition: 17.9%
[20]
  inhibition: 66.5%
[21]
  inhibition: 18.4%
[22]
  inhibition: 65%
[23]
  inhibition: 14.5%
[24]
  inhibition: 58.6%
[25]
  inhibition: 1.76%
[26]
  inhibition: 3.56%
[27]
  inhibition: 23%
[28]
  inhibition: 69.2%
[29]
  inhibition: 12.9%
[30]
  inhibition: 55.8%
[31]
  inhibition: 2.46%
[32]
  inhibition: 14.2%
[33]
  inhibition: 9.35%
[34]
  inhibition: 64.3%
[35]
  inhibition: -1.68%
[36]
  inhibition: 1.31%
[37]
  inhibition: 2.38%
[38]
  inhibition: 17.7%
[39]
  inhibition: 6.61%
[40]
  inhibition: 48.2%
[41]
  inhibition: 17.1%
[42]
  inhibition: 66.2%
[43]
  inhibition: 3.71%
[44]
  inhibition: 7.17%
[45]
  inhibition: 7.8%
[46]
  inhibition: 23%
[47]
  inhibition: 1.69%
[48]
  inhibition: 4.31%
[49]
  inhibition: 1.01%
[50]
  inhibition: 3.7%
[51]
  inhibition: 1.37%
[52]
  inhibition: 18.1%
[53]
  inhibition: 1.07%
[54]
  inhibition: 2.38%
[55]
  inhibition: 0.88%
[56]
  inhibition: 0.02%
